Shown are actives, neighbours in structure and some others; about 12% of the full set was active somewhere.
Sfp inh = blocks B. subtilis Sfp PPTase activity. Q9F4F7. Biochemical Sfp PPTase activity, qHTS. Potency, µM, for inactives: largest response in the series, negative = inhibition, most hits filed as inhibitors. actives 3.5% (n = 310,000);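 further: the enzyme is Sfp with the accession as filed and its product quenches rhodamine fluorescence; 0% = enzyme reaction without inhibitor and -100% = no enzyme wells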
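Buffer: 50 mM Hepes-Na pH 7.6, 10 mM MgCl2, 0.01% Nonidet P-40, 0.01% BSA. Enzyme 15 nM, pre-exposed to compound 15 min; substrates then added and fluorescence change tracked over 30 min.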
G9a block = inhibitors of human histone lysine methyltransferase G9a; G9a H3K9 monomethylation, AlphaScreen, 2 h; Q96KQ7; AID 504332; Potency, µM (series often up to 102 µM), for the others: at the highest dose activity, negative = inhibition, hits mostly inhibitors; actives 8.8% (n = 350,000); further: on the % scale 0 is the no-effect control and ±100 the full control effect; nearly all actives have a fitted effect of over 75% in size
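Using a bead-based AlphaScreen, monomethylated H3K9 product from 2 h room-temperature reactions (G9a 20 nM, peptide 500 nM, SAM 20 uM) was detected with 0.5 ug/mL rabbit anti-H3K9me1 antibody.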
JMJD2A Tudor = JMJD2A Tudor domain (human) inhibition. AID 504339. AlphaScreen JMJD2A-Tudor / H3K4me3 peptide binding. O75164. actives 4.4% (n = 390,000). Potency, µM (series often up to 114 µM), for the others: at the top dose activity change, negative = inhibition, most hits filed as inhibitors; further: on the % scale 0 is the no-effect control and ±100 the full control effect; nearly all actives have a fitted effect of over 50% in size
Target sequence (O75164 whole entry, looked up, the tested form may be a part): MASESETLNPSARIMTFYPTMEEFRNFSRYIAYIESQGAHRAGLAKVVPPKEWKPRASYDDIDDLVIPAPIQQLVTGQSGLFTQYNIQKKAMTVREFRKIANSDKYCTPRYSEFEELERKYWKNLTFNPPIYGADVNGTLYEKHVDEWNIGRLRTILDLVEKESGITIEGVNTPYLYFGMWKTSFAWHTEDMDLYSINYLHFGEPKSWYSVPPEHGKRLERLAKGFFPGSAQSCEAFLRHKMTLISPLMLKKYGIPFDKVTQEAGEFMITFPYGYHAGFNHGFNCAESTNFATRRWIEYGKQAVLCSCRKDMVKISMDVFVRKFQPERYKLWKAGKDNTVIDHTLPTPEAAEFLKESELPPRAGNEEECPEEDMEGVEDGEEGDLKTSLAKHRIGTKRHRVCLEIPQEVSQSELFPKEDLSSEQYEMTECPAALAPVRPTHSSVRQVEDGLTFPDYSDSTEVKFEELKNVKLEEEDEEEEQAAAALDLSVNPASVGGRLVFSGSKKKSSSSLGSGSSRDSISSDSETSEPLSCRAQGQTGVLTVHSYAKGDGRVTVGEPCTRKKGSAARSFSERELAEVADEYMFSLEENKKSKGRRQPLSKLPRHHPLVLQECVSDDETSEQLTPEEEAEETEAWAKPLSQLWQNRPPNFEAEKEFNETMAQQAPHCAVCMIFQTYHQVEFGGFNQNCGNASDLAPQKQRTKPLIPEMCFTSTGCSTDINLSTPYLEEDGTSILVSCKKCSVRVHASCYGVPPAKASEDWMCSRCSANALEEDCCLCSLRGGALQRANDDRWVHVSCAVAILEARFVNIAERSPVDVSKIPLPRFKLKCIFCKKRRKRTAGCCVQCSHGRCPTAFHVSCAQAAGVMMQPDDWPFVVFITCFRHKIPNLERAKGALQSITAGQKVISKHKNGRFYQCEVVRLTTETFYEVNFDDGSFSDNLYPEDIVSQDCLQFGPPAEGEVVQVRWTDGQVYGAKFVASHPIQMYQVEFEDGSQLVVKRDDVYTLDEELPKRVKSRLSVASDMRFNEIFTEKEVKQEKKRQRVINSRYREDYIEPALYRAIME
HP1b chromo inh = blocks HP1-beta chromodomain binding to methylated histone tails; P83916; Potency, µM (highest dose often 114 µM), for the others: at the highest dose activity change, negative = inhibition, usual class: inhibitors; actives 0.56% (n = 390,000); AlphaScreen HP1-beta / biotin-H3K9me3 peptide binding; further: nearly all actives have a fitted effect of over 70% in size
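AlphaScreen: HP1-beta (50 nM) preformed 30 min with biotin-H3(1-18)K9me3 peptide (50 nM) in PBS pH 7.4, 0.01% Tween-20. Compound added for 30 min at RT, then streptavidin donor/nickel chelate acceptor beads (10 ug/mL) for 30 min.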
BAZ2B inh = inhibitors of human BAZ2B bromodomain; actives 4.4% (n = 360,000); Potency, µM (highest dose often 114 µM), for inactives: top-dose activity change, negative = inhibition, most hits filed as inhibitors; AlphaScreen BAZ2B-H3K14Ac peptide displacement; further: on the % scale 0 is the no-effect control and ±100 the full control effect; nearly all actives have a fitted effect of over 60% in size
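Inhibition is scored as reduced AlphaScreen emission. The BAZ2B/b-H3(5-23)K14Ac complex (50 nM each) in PBS pH 7.4, 0.01% Tween-20 meets compound (up to 110 uM) for 30 min at RT before bead addition.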
L3MBTL1 inh = blocks human L3MBTL1. actives 0.66% (n = 230,000). AlphaScreen L3MBTL1–H3K9me1 peptide binding. Potency, µM (titrated, usually from 57.1 µM), for the others: top-dose activity, negative = inhibition, usual class: inhibitors; further: on the % scale 0 is the no-effect control and ±100 the full control effect; nearly all actives have a fitted effect of over 60% in size
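Read-out is AlphaScreen signal from streptavidin donor and nickel chelate acceptor beads (10 ug/mL final each) bridging L3MBTL1 (50 nM) and biotinylated K9-monomethylated H3(1-15) peptide (75 nM), after 30 min compound exposure at room temperature.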
Starred values were filed as active, the others as inactive; u = inconclusive; x = no result shown; [ ] = dose if it differs, or a comment. The call rests on the fitted dose curve; in most records, active means well fitted curve in the direction sought with a large enough effect; inconclusive means small, poorly fitted or top-dose-only effect, or another doubt; inactive means no such curve, though single readings can be large; an effect the other way counts as inactive or inconclusive. Potency means the concentration at half of the fitted maximal effect.

SMILES	Sfp inh	G9a block	JMJD2A Tudor	HP1b chromo inh	BAZ2B inh	L3MBTL1 inh
CCOc1ccc(OCC)c(NC(=O)CN2CCN(c3cccc(C)c3)CC2)c1	25µM*	3.5µM*	7.9µM*	25µM*	40µM*	-9%
COc1cc(F)ccc1S(=O)(=O)N1CCN(Cc2ccccc2)CC1	0%	-8%[0.501 µM]	-2%	28%	2%	1%[2.29 µM]
COc1ccc(C(C(=O)OC(C)CN(C)C)c2ccccc2)cc1 (configuration not stated)	8%	-2%[59 µM]	u	7%	-5%	-3%
CS(=O)(=O)Cc1ccc(C(=O)NCC2(N3CCCCC3)CCCCC2)cc1	19%	12%	0%	27%	4%	x
Oc1nc(Nc2ccc(F)cc2)sc1/C=C1\C=Nc2ccccc21	1%	10%[59 µM]	-20%	20%	-15%	0%
COc1ccc(C(NCC(=O)Nc2c(C)cccc2C)c2ccccc2)cc1 (configuration not stated)	u	u	20µM*	28µM*	32µM*	x
CCc1nnc(NS(=O)(=O)c2ccc(NC(=O)/C=C/c3ccc(OC)cc3OC)cc2)s1	6%	15%[59 µM]	u	-3%	56µM*	-14%
CC(C)CSc1n[nH]c(=S)s1	35µM*	1.8µM*	8.9µM*	28µM*	50µM*	2%
CC(=O)c1ccc(NC(=O)c2nc(-c3ccccc3)n(-c3ccccc3Cl)n2)cc1	x	-27%[59 µM]	-4%	37%	2%	x
COc1ccc(/C(=N/Nc2ncnc3ccccc23)C(=O)O)cc1	63µM*	u	u	10%	6%	x
COc1ccc(C(C)=O)cc1CSc1nc(Nc2ccc(F)c(F)c2)c2ccccc2n1	x	-5%[59 µM]	u	4%	-31%	x
COc1ccc(-n2nc3ccc(NC(=O)c4c(OC)cccc4OC)cc3n2)cc1	x	31%[59 µM]	3%	76%	9%	x
Cc1ccc(Cl)cc1NC(=O)c1oc2ccc(S(=O)(=O)N3CCCCC3)cc2c1C	x	2%[59 µM]	-22%	17%	-5%	x
CCOc1ccccc1N1CCN(C/C=C/c2ccc(N(C)C)cc2)CC1	-30%	10µM*	5.6µM*	25µM*	5.6µM*	x
Cc1ccc2c(C)c(C(=O)Nc3ccc(S(=O)(=O)Nc4onc(C)c4C)cc3)oc2c1	13%	71µM*	-32%	-12%	u	x
COc1ccc(-n2ncc(C(=O)NCCN3CCOCC3)c2C2CCN(C(=O)OC(C)(C)C)CC2)cc1	x	-20%[59 µM]	-4%	20%	12%[57.1 µM]	x
COc1ccc(O)c(/C=N/Nc2nc(C)cc(-c3ccccc3)n2)c1	x	x	35µM*	u	x	x
O=S(=O)(N/N=C/c1ccc(OC2CSC2)cc1)c1ccccc1	-2%	u	-14%	1%	-12%	-1%
COc1ccc(/C=N/n2cnc3c(sc(=S)n3-c3ccccc3)c2=O)cc1	8%	48%	-13%	62%	8%	x
Cc1cccc(C2C3=C(Nc4[nH]n(-c5ccccc5)c(=O)c42)c2ccccc2C3=O)c1 (configuration not stated)	-16%	20µM*	35µM*	u	32µM*	-28%
CCCCCC(=O)NC(=S)Nc1ccc(N2CCOCC2)cc1	-16%	3.5µM*	-20%	0%	u	-12%
CC1(C)CC(=O)c2cc(-c3nc(-c4ccccc4)cs3)c(=O)[nH]c2C1	x	-49%[59 µM]	-14%	8%	3%	x
C=C(C)CSC1=C(C#N)C(c2ccccc2)CC(=O)N1 (configuration not stated)	x	x	-10%	15%	x	x
CCN(CCCNC(=O)COc1cc(=O)n(C)c2ccccc12)c1cccc(C)c1	8%	35µM*	u	-1%	50µM*	-2%
Cn1c(N)c(C(=O)Nc2ccc3ccccc3c2)sc1=S	14µM*	7.1µM*	-18%	-21%	0%	13%
SMILES	Sfp inh	G9a block	JMJD2A Tudor	HP1b chromo inh	BAZ2B inh	L3MBTL1 inh
COc1cccc(C(=O)N2CCN(Cc3ccccn3)CC2)c1	45µM*	45µM*	3.5µM*	-23%	20µM*	x
Cc1cccc(C)c1C(OCCN(C)C)C1CCCCC1 (configuration not stated)	-5%	10µM*	14µM*	u	u	-11%
Cc1ccc(N2CCN(C(=O)c3cnn(-c4ccc(C)c(C)c4)c3C3CCNCC3)CC2)c(C)c1	x	-48%[59 µM]	u	-17%	u	x
COc1ccc(-c2cnc(SCC(=O)Nc3ccc4c(c3)OCO4)n2Cc2ccco2)cc1	-8%	25µM*	20µM*	u	u	x
CCn1c(C)nc2cc(C(=O)N/N=C/c3cccc(O)c3O)ccc21	6%	-32%	79µM*	31%	79µM*	u
COc1ccc(C2CC(=O)N(CC(=O)Nc3cc(C)ccc3C)c3ccccc3S2)cc1 (configuration not stated)	x	-1%[59 µM]	1%	46%	-2%	x
Cc1c(OCc2nn[nH]n2)ccc2c3c(c(=O)oc12)CCC(C)C3 (configuration not stated)	25%	50µM*	5%	18%	4%	-3%
Cc1cccc(-c2nnc(SCC#N)n2-c2ccccc2)c1	17%	u	1%	63%	4%	-1%
O=C(NCc1ccc(Cl)cc1)C(=O)NCC(c1ccco1)S(=O)(=O)c1cccs1 (configuration not stated)	x	3%[59 µM]	-3%	27%	2%	x
Cc1ccc(Cl)cc1N1CCN(C(=O)Cc2cn(C)c3ccccc23)CC1	-12%	13µM*	u	u	u	x
COc1ccc(C/C(C)=N/NC(=S)Nc2ccccc2F)cc1	-13%	u	u	u	-6%	-19%
C=CCn1c(SCC(=O)c2ccc(O)c(O)c2)nnc1-c1ccccc1OC	-23%	5µM*	u	26%	50µM*	-21%
CCCCOc1ccc(C(=O)NCCc2sc3nc(-c4ccc(OC)cc4)nn3c2C)cc1	x	-1%[59 µM]	-6%	34%	0%	x
Cn1cnc2cc(NCc3ccccc3Cl)ccc21	5%	50µM*	u	-7%	-31%	x
COc1cc(/C=N/NC(=O)CCn2cnc(-c3ccccc3)c2-c2ccccc2)ccc1O	-13%	45µM*	56µM*	u	45µM*	-4%
CCOc1cc(C=O)ccc1OCC(=O)N1CCCC1	13%	0%	-11%	47%	12%	0%
COc1ccc(-c2cn3nc(N4CCC(C(=O)Nc5cccc(Cl)c5)CC4)sc3n2)cc1	x	u	-7%	32%	0%	x
CC(Sc1nc2ccccc2s1)C(=O)Nc1ccc2c(c1)OCO2 (configuration not stated)	-4%	1.8µM*	8%	35%	-10%	-13%
Cn1ccnc1SCc1cn2ccccc2n1	9%	u	u	5%	-4%	8%
COC(=O)c1ccccc1NS(=O)(=O)c1cc2c3c(c1)CC(=O)N3CCC2	x	-3%[59 µM]	-11%	25%	-14%	x
COc1cc(OC)cc(C(=O)NC(=S)Nc2ccc3[nH]c(=O)[nH]c3c2)c1	5%	6%	-26%	20%	10%	x
